The entries come from a sample that favours hits as a whole.
HT1080NT lethal – kills 2HG-producing HT-1080-NT fibrosarcoma cells; HT-1080-NT fibrosarcoma viability, CellTiter-Glo ATP luminescence, 48 h; Potency, µM (titrated, usually from 46.1 µM), for inactives: top-dose activity, negative = less viability, actives largely listed as cytotoxic; hit rate 1.6% among 360,000; AID 686970;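 also: NT is the 2HG producing partner of a matched IDH1 knockdown line; potency is read from the fitted curve at half-maximal effect; 0% = DMSO-treated cells and -100% = media-only wells without cells; nearly all actives have a fitted effect of over 55% in size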
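A 48-hour cytotoxicity screen used HT-1080-NT cells plated 2 hours before compound delivery. ATP-based CellTiter-Glo luminescence measured viability, normalized to DMSO and no-cell controls.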
DT40 TDP1 no CPT – qHTS for Inhibitors of human tyrosyl-DNA phosphodiesterase 1 (TDP1): qHTS in cells in absence of CPT; Potency, µM (doses to about 46.2 µM), for inactives: at the top dose activity change, negative = growth inhibition, usual class: inhibitors; DT40 Tdp1-/- hTDP1 cells, no CPT, ATP luminescence, 48 h; hit rate 15% among 420,000; also: potency is read from the fitted curve at half-maximal effect; nearly all actives have a fitted effect of over 55% in size
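Seeded 400 DT40-hTDP1 cells/well (vehicle DMSO, no 20 nM CPT); pinned compounds; ≥48 hr at 37 °C; CellTiter-Glo luminescence as viability measure.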
ALOX12 inh – blocks human arachidonate 12S-lipoxygenase. purified 12hLO, xylenol orange hydroperoxide absorbance. hit rate 1.1% among 580,000. P18054. AID 1671190. Potency, µM (top dose mostly 108 µM), without a hit: top-dose activity change, negative = inhibition, usual class: inhibitors; also: potency is read from the fitted curve at half-maximal effect
Target sequence (P18054 whole entry, looked up): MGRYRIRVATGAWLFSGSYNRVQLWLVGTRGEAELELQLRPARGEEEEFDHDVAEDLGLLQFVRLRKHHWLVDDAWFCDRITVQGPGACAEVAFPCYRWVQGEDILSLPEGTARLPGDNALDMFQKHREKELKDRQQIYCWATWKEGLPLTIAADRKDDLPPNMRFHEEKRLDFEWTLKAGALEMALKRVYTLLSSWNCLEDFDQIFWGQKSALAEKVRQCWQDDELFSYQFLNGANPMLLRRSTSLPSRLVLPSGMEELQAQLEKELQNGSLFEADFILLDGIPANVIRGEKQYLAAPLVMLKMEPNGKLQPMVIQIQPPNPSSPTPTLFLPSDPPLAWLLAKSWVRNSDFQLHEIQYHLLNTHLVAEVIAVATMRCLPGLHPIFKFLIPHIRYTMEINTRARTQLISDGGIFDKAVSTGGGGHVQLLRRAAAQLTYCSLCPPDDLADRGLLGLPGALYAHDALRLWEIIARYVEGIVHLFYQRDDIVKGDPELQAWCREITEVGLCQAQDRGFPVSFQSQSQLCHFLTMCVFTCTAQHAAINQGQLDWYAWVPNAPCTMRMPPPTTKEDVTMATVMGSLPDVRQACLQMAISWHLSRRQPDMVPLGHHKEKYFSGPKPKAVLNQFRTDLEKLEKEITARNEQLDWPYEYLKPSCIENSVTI
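Purified human 12hLO at 150 nM in 25 mM Hepes, 0.01% Triton X-100, pH 7.0, preincubated 15 min at room temperature with compound. Reaction started with 40 uM arachidonic acid, 30 min at room temperature. Hydroperoxide measured by Fe-xylenol orange, 573/405 nm absorbance ratio.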
IL1B secr inh – inhibitors of inflammasome signaling (IL-1 beta secretion); hit rate 4.7% among 360,000; THP-1 LPS/ATP IL-1B secretion, AlphaLISA, 16 h; hits give low values; activity change, % at 57.5 µM; in the data active = activity change below about -50%; inconclusive = mostly about -30% to -49%
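Secreted IL-1B measured by AlphaLISA bead assay after 16 h compound exposure of THP-1 cells; compounds (final up to 57.5 uM) added 1 h before LPS (250 ng/mL) and ATP (1.25 mM) stimulation; lower signal means less secretion.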
HT1080 IDH1KD tx – HT-1080 IDH1 knockdown cell toxicity (counter line); HT-1080 IDH1 knockdown viability, ATP luminescence, 48 h; Potency, µM (titrated, usually from 46.1 µM), without a hit: at the highest dose activity, negative = toxicity, actives largely listed as cytotoxic; hit rate 2% among 360,000;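 also: potency is read from the fitted curve at half-maximal effect; 0% = DMSO wells and -100% = cell-free medium wells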
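In this qHTS, HT-1080 cells depleted of IDH1 are exposed for 48 h at 37 °C to compound titrations. Toxicity is scored from CellTiter-Glo luminescence, with DMSO as full viability and medium alone as none.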
DT40 TDP1 CPT – DT40-hTDP1 cell growth loss with CPT | Potency, µM (highest dose often 46.2 µM), without a hit: at the top dose activity change, negative = growth inhibition, most hits filed as inhibitors | hit rate 12% among 420,000 | AID 686979 | chicken DT40 Tdp1-/-;hTDP1 cells + 20 nM CPT, ATP luminescence, 48 h; also: potency is read from the fitted curve at half-maximal effect; nearly all actives have a fitted effect of over 55% in size
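Chicken DT40 Tdp1-/- cells complemented with human TDP1, 400 cells/well, exposed to compounds plus 20 nM camptothecin for at least 48 h at 37 C; viability read as ATP content by CellTiter-Glo luminescence.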
An asterisk follows results filed as active; ? = inconclusive; · = not tested or not shown; [ ] = another dose, or the depositor's remark. Unless noted, calls follow the shape of the dose curve; as a rule, active = well fitted curve in the direction sought with a large enough effect; inconclusive = small, poorly fitted or top-dose-only effect, or another doubt; inactive = no such curve, though single readings can be large; an effect the other way counts as inactive or inconclusive. Unless noted, % is scaled to controls: 0 for no effect and ±100 for the full control effect.

SMILES	HT1080NT lethal	DT40 TDP1 no CPT	ALOX12 inh	IL1B secr inh	HT1080 IDH1KD tx	DT40 TDP1 CPT
Cc1ccc2nc3c(c(Nc4ccc5c(c4)OCCO5)c2c1)CCC3	?	18µM*	-26%	-92*	?	16µM*
CN(C)CC(=O)N1CCC(c2ccc(NC(=O)c3ncc(C#N)[nH]3)c(C3=CCCCC3)c2)CC1	·	·	26%[57.4 µM]	·	·	·
Brc1ccc(CNCCCSc2ncccn2)cc1	-13%	16µM*	?	-1	-13%	15µM*
Cc1ccc(/C=C2\SC(=S)N(CC3CCCO3)C2=O)o1 (configuration not stated)	-1%	?	6.3µM*	-96*	-1%	?
COc1ccccc1-n1ncc2c(=O)[nH]c(SCC(=O)Nc3ccc(Cl)cc3)nc21	·	-20%	-42%	·	·	9%
COc1cccc(NC(=O)CN(C)C(c2ccccc2)c2ccccc2)c1	·	·	3%	·	·	·
OC[C@H]1O[C@@H](n2cnc3cncnc32)[C@H](O)[C@@H]1O	·	0.46µM*	1%	·	·	0.26µM*
O=C(Nc1ccccc1)C1=C(N2CCOCC2)/C(=C/c2cccnc2)CC1	5%	-13%	-11%	-25	0%	-5%
O=C(Nc1ccccc1)c1cc(C2CCCCN2C(=O)c2ccccc2)on1 (configuration not stated)	19%	?	?	18	22%	21µM*
O=C(Nc1ccccc1)Nc1nnc(Cc2ccccc2F)s1	-2%	-9%	18%	6	-28%	6%
CCN1C(=O)/C(=C\C=C2/C=CC=CN2CC)SC1=S	-19%	29µM*	?	?	-18%	?
O=C(c1ccc2c(c1)OCO2)N1CCC2(CCCN(CCCc3ccccc3)C2)C1 (configuration not stated)	·	·	-9%	·	·	·
COc1ccc([C@@H]2Sc3cc(OC)ccc3N(CCN(C(C)C)C(C)C)C(=O)[C@H]2OC(C)=O)cc1	-14%	?	-27%	-6	-25%	21µM*
COc1cccc(-c2cc(C(F)(F)F)n3ncc(C(=O)NCC4CCCO4)c3n2)c1 (configuration not stated)	?	23µM*	3%	19	?	?
C[C@H]1C=C2C=C[C@H](C)[C@H](CC[C@@H]3C[C@@H](O)CC(=O)O3)[C@H]2[C@@H](OC(=O)[C@@H](C)CCO)C1	·	27µM*	?	·	·	27µM*
Cc1nn(C)c2c1c(-c1ccccc1)cc(=O)n2Cc1ccccc1C#N	·	?	-19%	·	·	23µM*
NC(=O)c1ccccc1OCC(=O)c1ccc(Cl)cc1	-1%	?	-5%	-57*	-1%	-32%
O=C1/C(=C/c2cccnc2)SC(=S)N1CC1CCCO1 (configuration not stated)	-2%	?	-8%	-103*	-19%	-4%
COc1ccc(-c2csc(/C(C#N)=C\c3ccc(OC)c([N+](=O)[O-])c3)n2)cc1	10%	?	-21%	6	9%	?
Cc1ccc2c(c1)c(=O)c(C(=O)c1ccc3c(c1)OCO3)cn2Cc1ccc(Cl)cc1	·	16µM*	-4%	·	·	?
COc1cc2[nH]c(=S)nc(NCc3ccc(C)cc3)c2cc1OC	3%	23µM*	5%	-8	1%	?
Cn1c(=N)n(CC(O)c2ccco2)c2ccccc21 (configuration not stated)	7%	-6%	19%	5	14%	-5%
CC(C)Cn1c(N)c(C(=O)NCCN2CCOCC2)c2nc3ccccc3nc21	4%	18µM*	-1%	-61*	3%	?
O=C(N[C@H]1CO[C@H]2[C@@H]1OC[C@@H]2n1nnnc1Oc1ccc(-n2ccnc2)cc1)C1CCCCC1	·	·	5%	·	·	·
CCOC(=O)Cc1csc(NC(=O)Nc2ccc(OC(F)(F)F)cc2)n1	-28%	18µM*	159%	-17	?	?
SMILES	HT1080NT lethal	DT40 TDP1 no CPT	ALOX12 inh	IL1B secr inh	HT1080 IDH1KD tx	DT40 TDP1 CPT
COc1cccc(CN(C)C(=O)CSCC(=O)Nc2cccc(C)c2)c1OC	1%	-28%	2%	15	-1%	?
Cc1ccc(S(=O)(=O)N2CCN(c3nc(N(C)c4cc(Cl)ccc4O)nc4ccccc34)CC2)cc1	8%	?	·	·	10%	?
CCC1(C)NC(=O)N(NC(=O)CCCc2c[nH]c3ccccc23)C1=O (configuration not stated)	·	·	-1%	·	·	·
CCOc1ccc(C(=O)OCc2c(Cl)cccc2Cl)cc1OC	·	·	-4%	·	·	·
CN(C)CCNc1nc(-c2ccccc2CO)c2sccc2n1	-2%	-3%	5%	-18	1%	-27%
Cc1cccc(Oc2cc([N+](=O)[O-])cc3c2C(=O)Nc2ccccc2O3)c1	-3%	13µM*	?	0	-23%	?
CCOC(=O)c1cc(-c2ccc(F)cc2)n(CC(=O)NC2CCCCC2)c1C	·	?	-29%	·	·	-26%
N#Cc1cccc(NC(=O)N2CC3(CCN(C(=O)c4cc(C(F)(F)F)cc(C(F)(F)F)c4)CC3)C2)c1	·	-21%	-1%[57.4 µM]	·	·	-3%
COc1cc(C(=O)NCCc2ccc3c(c2)OCO3)cc(OC)c1OC	3%	?	-3%	20	1%	?
O=C1NCCN1C1CCN(Cc2cncs2)CC1	·	·	2%[12.5 µM]	·	·	·
CNC(=O)[C@@H]1C[C@H](Oc2ccccc2)CN1C(=O)c1ccc2ccccc2n1	·	·	21%	·	·	·
CCn1ccc(C(=O)N2CC[C@H]3C(=O)NCCCCCCN(Cc4ccncc4)[C@@H]3C2)n1	·	·	85%	·	·	·
Cc1ccc(Nc2nc(-c3c(C)nc4sccn34)cs2)cc1	·	·	7.1µM*	·	·	·
Cc1ccc(Cl)cc1N1CCN(Cc2nc3c(c(=O)n(C)c(=O)n3C)n2CCCO)CC1	·	·	-1%	·	·	·
COc1ccc(NC(=O)N(Cc2cc3cc(C)ccc3[nH]c2=O)CC2CCCO2)cc1 (configuration not stated)	-20%	?	?	?	-14%	18µM*

Assay outcomes from PubChem.
